Results reported in PubChem BioAssay (NCI).
Values joined by “and” are separate entries in the source; they are usually repeats but may differ in a detail not shown here. Equal values may be shown once. This is part of a sample that, as a whole, favours compounds with a hit. Of some 83,000 tested, about 20% had one in any assay.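 Plates (96-well) were seeded with cells, treated with compound at one concentration, and incubated for 48 hours before percent growth was determined.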 A number with no mark means an inactive call. Active and inactive are the calls of the source. How the source made its calls: active means growth percent below 10; inactive means the rest.

tested on: MDA-MB-468 breast; assay: NCI-60 one-dose screen, 48 h (100 = growth as untreated, 0 = no growth, -100 = all killed); conditions: 10 µM unless noted

Structure (SMILES) | growth
O=C1/C(=C\c2cccn2Cc2ccc(Cl)cc2)c2ccccc2N1c1c(Cl)cccc1Cl | -27.9% (active)
COc1ccc(C2CC(c3ccc(OC)c(OC)c3)=NN2C(=O)c2cc(OC)c(OC)c(OC)c2)cc1 (stereo not given) | -32.5% (active)
CCCNC(=O)c1cn2ncnc(Nc3cc(C(=O)NC4CC4)ccc3C)c2c1C | 73%
Cc1cc(-c2ccc(N=Nc3c(S(=O)(=O)O)cc4cc(S(=O)(=O)O)cc(O)c4c3O)c(C)c2)ccc1N=Nc1c(S(=O)(=O)O)cc2cc(S(=O)(=O)O)cc(O)c2c1O | 109%
Fc1ccc(NC(=S)c2ccccc2)cc1 | 97.5%
O=C1C=CC2(NN=C(c3ccccc3)N2c2ccc(Cl)cc2)c2cccc(O)c21 (stereo not given) | 47.6%
CCOC(=O)c1c(NC(=O)C2CCCCC2C(=O)O)sc2c1CCCC2 (stereo not given) | 103%
N#Cc1ccc(OCc2nc(N)nc(N)c2-c2ccc(Cl)c(Cl)c2)cc1 | 35.4%
C#C[C@]1(O)CC[C@H]2[C@@H]3CC=C4c5sc(NCc6ccccc6)nc5CC[C@]4(C)[C@H]3CC[C@@]21C | 45.4%
Clc1nc(Cl)c2ncn(-c3ccccc3)c2n1 | 3.71% (active)
c1coc(CNc2c3ccccc3nc3ccccc23)c1 | 29.4%
CCCCCc1ccc(S(=O)(=O)Nc2cc(-c3csc(NC(=O)CN4CCN(CCO)CC4)n3)ccc2OC)cc1 | 69.1%
C=CCc1c(O)c(C(=O)/C=C/c2ccccc2)c(OC)c2ccoc12 | 6.58% (active)
Cc1c(NC(=O)OC[C@@H]2COCCN2)cn2ncnc(Nc3ccc4c(cnn4Cc4cccc(F)c4)c3)c12 | -53.7% (active)
O=C1NC(=O)C(c2cnc3ccccn23)=C1c1cn2c3c(cc(F)cc13)CN(C(=O)N1CCCCC1)CC2 | 47.6%
S=c1cc(S)c2cc(Br)ccc2[nH]1 | 104%
Fc1ccc(C(c2ccc(F)cc2)C(Cl)Cl)cc1 | 104%
Cc1cc(C)cc(NC2=C(Cl)C(=O)c3nc(C)ccc3C2=O)c1 | -75.8% (active)
COc1cc(OC)cc(C2C(C#N)=C(N)Oc3c2ccc2ccc(O)cc32)c1 (stereo not given) | -16.6% (active)
CN1CC(c2ccc(Br)cc2)C(C(=O)c2ccc(Br)cc2)C12C(=O)Nc1ccccc12 (stereo not given) | 81.4%

Structure (SMILES) | growth
COc1ccc2c(c1)c(-c1cc(N)n3nc(-c4cn(C)c5ccc(OC)cc45)cc3n1)cn2C | 142%
CC(C)(C)c1cc(C(=O)Nc2ccccc2C(=O)NCCN)cc(C(C)(C)C)c1 | -76.7% (active)
C=CCn1c(SCC(=O)Nc2ccc(C(=O)/C=C/c3ccc(Cl)cc3)cc2)nnc1-c1cc(OC)c(OC)c(OC)c1 | 79%
COc1cc(/C=N/NC(=O)Cn2c(C(C)C)nc3ccccc32)ccc1O | 84.9%
Cn1c(=O)c2c(nc(Br)n2CCC(=O)Nc2ccc(F)cc2)n(C)c1=O | 113%
C=C(C)[C@@H]1C[C@H](O)Cc2cc(Cl)cc(Cl)c2N1 | 97.5%
CCCSc1nc(Nc2ccc(/C(C)=N\NC(N)=S)cc2)c(C#N)c(-c2ccccc2)n1 | 66.5%
N#CC1CCc2c(c(-c3ccc4nc(N)sc4c3)nc3ccc4[nH]ncc4c23)C1 (stereo not given) | 21.4%
O=C1c2cccc3cccc(c23)C(=O)N1N1C(=O)c2cccc3c(N4CCOCC4)ccc(c23)C1=O | 99.9%
COc1ccc(C(=O)/C=C/c2c[n+](=O)c3ccc(F)cc3n2[O-])cc1 | 101%
O=C(CSC1CCc2ccccc21)N/N=C/c1ccccc1O (stereo not given) | 33.9%
CCc1nc(N)nc(N)c1-c1ccc(Cl)cc1 | 62.5%
Oc1cccnc1CN1CCOCC1 | 97.2% and 102%
O=C(Nc1ccc2cc3ccc(NC(=O)NC4CCCCC4)cc3nc2c1)NC1CCCCC1 | 105%
CCN(CC)c1ccc(/C=N/N=C(N)N)cc1 | 26%
COc1ccc(-c2nc3ccccn3c2/C=C/C(=O)c2cc(OC)c(OC)c(OC)c2)cc1OC | 8.94% (active)
CCN(CC)CCN1C(=O)c2cccc3c(/C=C/CN4C(=O)c5cccc6cccc(c56)C4=O)ccc(c23)C1=O | 99.2%
COC(=O)c1nc(N)nc(C(=O)OC)c1C(=O)c1ccc(OC)cc1 | 98.1% and 47.2%
Cc1cc(C)n(CC(=O)Nc2ccc(-c3nc4ccccc4s3)cc2)n1 | -3.57% (active)
CCCCCN1C(=O)/C(=c2\sc3n(c2=O)C2C(NN=3)N(CC)C(=O)N2CC)c2ccccc21 (stereo not given) | 5.08% (active)
